Laboratory results reported in PubChem BioAssay (NCI).
The panel holds about 79,000 compounds, 15% with a hit somewhere; the sample as a whole holds those more often. Active and inactive are the calls of the source. Cut-off read from the data, not from the text of the source: active = growth inhibition above about 70%; inactive = the rest.

Columns and labels:
[1] = NCI Yeast Anticancer Drug Screen. Data for the rad52 strain (AID 147);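 note: 0% = growth of vehicle-treated control cultures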; conditions: S. cerevisiae rad52 mutant growth inhibition, hits give high values
In short: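 Compounds are applied to a genetically defined yeast strain lacking normal DNA damage repair, and inhibition of growth is expressed relative to cultures given vehicle only.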

[2] = NCI Yeast Anticancer Drug Screen. Data for the rad50EPP+ strain (AID 151);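 note: 0% = growth of vehicle-treated control cultures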; conditions: S. cerevisiae rad50 mutant strain, hits give high values
In short: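 Compounds were applied to the rad50EPP+ yeast strain, which bears a defined DNA repair alteration, and growth inhibition was determined relative to vehicle-treated cultures.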

[3] = NCI Yeast Anticancer Drug Screen. Data for the mgt1 strain (AID 153); conditions: S. cerevisiae mgt1 mutant growth inhibition, hits give high values
In short: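 Strain: mgt1 yeast, one of a set carrying defined DNA damage repair or cell cycle control alterations. Compound-treated growth compared with vehicle.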

[4] = NCI Yeast Anticancer Drug Screen. Data for the rad50 strain (AID 155);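 note: 0% = growth of vehicle-only cultures of the same strain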; conditions: S. cerevisiae rad50 strain growth inhibition, hits give high values
In short: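 Vehicle-treated cultures provide the reference for the growth inhibition reported for compound-exposed, repair-deficient yeast.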

[5] = NCI Yeast Anticancer Drug Screen. Data for the mec2-1 strain (AID 157); conditions: S. cerevisiae mec2-1 strain, hits give high values
In short: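 Strain: mec2-1 (DNA repair/cell cycle alteration). Compound exposure, then growth measured; inhibition expressed relative to vehicle.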

[6] = NCI Yeast Anticancer Drug Screen. Data for the rad14 strain (AID 159);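 note: 0% = growth of vehicle-treated control cultures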; conditions: S. cerevisiae rad14 strain growth inhibition, hits give high values
In short: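 Inhibition of growth is reported for a repair-deficient yeast mutant following compound treatment, calculated relative to cultures that received vehicle.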

[7] = NCI Yeast Anticancer Drug Screen. Data for the sgs1 mgt1 strain (AID 161);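 note: 0% = growth of cultures given vehicle only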; conditions: S. cerevisiae sgs1 mgt1 strain, hits give high values
In short: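 Read-out: growth inhibition vs vehicle controls. Cells: mutant yeast strain deficient in DNA damage repair.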

[8] = NCI Yeast Anticancer Drug Screen. Data for the CLN2oe strain (AID 163);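 note: 0% = growth of vehicle-only control cultures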; conditions: S. cerevisiae CLN2oe strain, hits give high values
In short: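 Growth of a genetically modified yeast strain is measured after compound exposure and compared with cultures given vehicle alone.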

[9] = NCI Yeast Anticancer Drug Screen. Data for the cln2 rad14 strain (AID 165);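 note: 0% = growth equal to vehicle treated cultures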; conditions: S. cerevisiae cln2 rad14 strain, hits give high values
In short: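 Compounds are applied to the cln2 rad14 yeast strain, and growth is then compared with that of vehicle-treated cultures to give inhibition.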

[10] = NCI Yeast Anticancer Drug Screen. Data for the bub3 strain (AID 167); conditions: S. cerevisiae bub3 mutant strain, hits give high values
In short: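 Mutant yeast screening strain plus compound; vehicle-treated cultures serve as the 0% inhibition reference.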

[11] = NCI Yeast Anticancer Drug Screen. Data for the wt2 strain (AID 169); conditions: S. cerevisiae wt2 strain growth inhibition, hits give high values
In short: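 This strain belongs to a panel of yeast strains with defined genetic alterations in DNA damage repair or cell cycle control. Compounds are applied, and growth inhibition is measured against vehicle-treated cultures.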

[12] = NCI Yeast Anticancer Drug Screen. Data for the mlh1 strain (AID 171);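 note: 0% = growth of vehicle-treated control cultures of the same strain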; conditions: S. cerevisiae mlh1 strain growth inhibition, hits give high values
In short: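 Growth of the mutant yeast strain after compound exposure, expressed as inhibition relative to vehicle-only controls.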

[13] = NCI Yeast Anticancer Drug Screen. Data for the sgs1 strain (AID 173);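 note: 0% = growth of vehicle-only control cultures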; conditions: S. cerevisiae sgs1 mutant, hits give high values
In short: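 Growth of a yeast strain bearing a defined genetic alteration is measured after compound treatment. Inhibition is expressed relative to vehicle-only controls.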

[14] = NCI Yeast Anticancer Drug Screen. Data for the mlh1 rad18 strain (AID 175); conditions: S. cerevisiae mlh1 rad18 strain growth inhibition, hits give high values
In short: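 Read-out is yeast growth inhibition, calculated against vehicle-only controls. The compound was applied to a strain engineered with DNA damage repair alterations.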

[15] = NCI Yeast Anticancer Drug Screen. Data for the rad18 strain (AID 177); conditions: S. cerevisiae rad18 mutant growth inhibition, hits give high values
In short: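 Growth of the mutant yeast strain after compound exposure, normalised to vehicle-only cultures.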

[16] = at 5.0 µM (retest, dose inferred, filed as 0.5)
[17] = at 50.0 µM (retest, dose inferred, filed as 5.0)

Measured: growth inhibition

Cc1ccc([N+]2=NC(c3ccccc3)=NN(c3ccccc3)C2)cc1
active: [1]; at 33.0 µM 90% | [1]; at 100.0 µM 96% | [3]; at 33.0 µM 89% | [3]; at 100.0 µM 97% | [4]; at 33.0 µM 84% | [4]; at 50.0 µM 97% | [4]; at 100.0 µM 95% | [5]; at 50.0 µM 91.8% | [5]; at 100.0 µM 96% | [6]; at 100.0 µM 96% | [7]; at 50.0 µM 95.3% | [8]; at 100.0 µM 96% | [9]; at 50.0 µM 95.8% | [10]; at 33.0 µM 94% | [10]; [17] 98% | [10]; at 50.0 µM 97.2% | [10]; at 100.0 µM 96% | [11]; at 33.0 µM 83% | [11]; at 100.0 µM 97% | [12]; at 33.0 µM 78% | [12]; at 100.0 µM 97% | [13]; at 33.0 µM 87% | [13]; at 100.0 µM 97% | [14]; at 50.0 µM 97.2% | [15]; at 33.0 µM 90% | [15]; at 100.0 µM 96%
inactive: [1]; at 1.2 µM 9% | [1]; at 3.7 µM 15% | [1]; at 11.0 µM 19% | [2]; at 1.2 µM 5% | [2]; at 3.7 µM 15% | [2]; at 11.0 µM 35% | [2]; at 33.0 µM 45% | [2]; at 100.0 µM 45% | [3]; at 1.2 µM 7% | [3]; at 3.7 µM 9% | [3]; at 11.0 µM 9% | [4]; at 1.2 µM 6% | [4]; at 3.7 µM 0% | [4]; [16] 15% | [4]; at 11.0 µM 2% | [4]; [17] 41% | [5]; at 1.2 µM -1% | [5]; at 3.7 µM -3% | [5]; [16] 2% | [5]; at 11.0 µM 1% | [5]; at 33.0 µM 65% | [5]; [17] 16% | [6]; at 1.2 µM 5% | [6]; at 3.7 µM 5% | [6]; at 11.0 µM 18% | [6]; at 33.0 µM 44% | [7]; [16] 10% | [7]; [17] 12% | [8]; at 1.2 µM 2% | [8]; at 3.7 µM -1% | [8]; at 11.0 µM 2% | [8]; at 33.0 µM 46% | [9]; [16] 11% | [9]; [17] 69% | [10]; at 1.2 µM 0% | [10]; at 3.7 µM -1% | [10]; [16] -2% | [10]; at 11.0 µM 12% | [11]; at 1.2 µM 0% | [11]; at 3.7 µM 4% | [11]; at 11.0 µM 7% | [12]; at 1.2 µM 1% | [12]; at 3.7 µM 4% | [12]; at 11.0 µM 7% | [13]; at 1.2 µM 0% | [13]; at 3.7 µM 1% | [13]; at 11.0 µM 5% | [14]; [16] 3% | [14]; [17] 45% | [15]; at 1.2 µM 2% | [15]; at 3.7 µM 11% | [15]; at 11.0 µM 11%
